Some structures have more than one record in an assay (separate samples or runs), and their calls can disagree. Calls of active or inactive are those of the source. How the source made its calls: active means hit-call score of the fitted dose curve at least 0.9, where 1 is the maximum; inactive means score below 0.9.

38 molecules from PubChem BioAssay (EPA / NIEHS) can be followed below.

Read-out in this assay: Cytochrome P450 (CYP1A1), CYP1A1 (gene 1543)
Nature of the assay: LTEA_HepaRG_CYP1A1: Life Technologies and Expression Analysis (LTEA) Assay for Cytochrome P450 (CYP1A1) using HepaRG (AID 2283454). The following applies: mRNA level, 48 h; actives raise or lower the signal. As to the method: LTEA_HepaRG is a cell based, multiplexed-readout assay that uses HepaRG, a human liver cell line, with measurements taken at 48 hours after chemical dosing on a 96-well plate.LTEA_HepaRG_CYP1A1 is one of 102 assay component(s) measured in the LTEA HepaRG cell culture assay. It is a marker of NR mediated metabolism.Data from the assay component LTEA_HepaRG_CYP1A1 was analyzed into 1 endpoint. This assay endpoint, LTEA_HepaRG_CYP1A1, was analyzed with bidirectional fitting relative to DMSO as the negative control and baseline of activity. Using a type of inducible reporter, measures of mRNA induction for gain or loss-of-signal activity can be used to understand regulation of transcription factor activity. To generalize the intended target to other relatable targets, this assay endpoint is annotated to the cyp intended target family, where the subfamily is xenobiotic metabolism.
A total of 1060 chemcials from the ToxCast library were tested in eight-point concentration-response experiments. Cell culture and cytotoxicity assays were conducted at Thermo Fisher Scientific's Custom Services facility (Madison, WI). A single lot of human HepaRG cells (Thermo Fisher Scientific, Frederick, MD) was used for the cell culture experiments. 96-well format collagen type I coated plates of human HepaRG cells were prepared using established methods. Briefly, cryopreserved HepaRG cells were thawed, plated at a density of approximately 100,000 cells/well in HepaRG Thaw, Plate, and General Purpose media (HPRG770, Thermo Fisher Scientific), and incubated for 48 hours. 0.5% DMSO was selected as vehicle control to balance the requisite need of DMSO in HepaRG cultures to maintain differentiation (for example, baseline metabolism, proportions of hepatocytes vs. cholangiocytes), while enabling further hepatic receptor pathway activation (for example, PXR and CAR) in response to chemical exposure. 48 hours after plating, the culture medium was replaced with HepaRG Serum-Free Incudtion Media. Cells were exposed to each test chemical in duplicate and maintained in CO2 incubators for another 48 hours. Chemical plates were thawed to room temperature and 200x concentrations of treatment groups were prepared. 8-point conentration-reponse curves were made with the highest exposure at 100 uM, followed by half-log dilutions, all in 0.5% DMSO. Each test plate contained variouse controls, induction positive controls (1mM phenobarbital), cytotoxicity positive controls ([…] aflatoxin B1), vehicle controls (0.5% DMSO), and total lysis controls (0.5% DMSO). Cell morphology images were taken using an Essen IncuCyte FLR automated microscope, with six 96-well plates imaged in about 24 minutes. Images were captured and exported and JPEG files. Spent culture media was transfered to black-well plates for the LDH assay, and remaining media was sorted at -80 C for later use. Cells were treated with RLT buffer and frozen until shipped for gene expression analysis. Total RNA was isolated from the cell suspension in 75 uL of Buffer RLT (Qiagen, Germantown, MD 20874) by Quintiles/Expression Analysis (Durham, NC) using a custom isolation procedure. Total RNA from each plate well was transferred to a preamplification plate. Fluidigm's 96.96 Dynamic ArrayTM (Fluidigm, Amsterdam, the Netherlands) technology was used for gene expression analyses by quantitative reverse transcription polymerase chain reaction (qRT-PCR, performed by Quintiles/Expression Analysis, Durham, NC)89. Standard TaqManTM Assays (Applied Biosystems/ThermoFisher Scientific, Foster City, CA) were used to assess the expression of 93 genes selected based on their selectivity and sensitivity to important hepatic receptors known to be modulated by environmental chemicals; importance in human hepatocyte functionality; and hepatotoxicity. […]
On to `COCCO`, for which the result was inactive.

In the case of `Cc1nn(C)c(Oc2ccccc2)c1C=NOCc1ccc(C(=O)OC(C)(C)C)cc1`, the AC50 is 19.6 µM (active).

For the molecule `C[C@]12CC[C@@H]3c4ccc(O)cc4C[C@@H](CCCCCCCCCS(=O)CCCC(F)(F)C(F)(F)F)[C@H]3[C@@H]1CC[C@@H]2O` (stereo not given in full), the result was inactive.

Turning to `CCCCCCC(C)OC(=O)COc1nc(F)c(Cl)c(N)c1Cl` (stereo not given), the outcome was inactive.

Consider `N[C@@H](Cc1cc(I)c(Oc2ccc(O)c(I)c2)c(I)c1)C(=O)O`, for which the AC50 is 0.0392 µM (active).

Consider `CCCCOC(=O)C(C)Oc1ccc(Oc2ccc(C(F)(F)F)cn2)cc1` (stereo not given), for which the AC50 was 9.92 µM (active). On the same count and under the same terms, the result for `COC(=O)CSc1cc(N=c2sc(=O)n3n2CCCC3)c(F)cc1Cl` reads 64.9 µM (active).

For `O=C(O)c1ccccc1`, the molecule was classed as inactive and the AC50 is 51.2 µM (active). Take `OB(O)O`: the molecule was called inactive. For the molecule `O=C(c1ccc(O)cc1O)c1ccc(O)cc1O`, the result was inactive. Regarding `C#CCOC(=O)[C@@H](C)Oc1ccc(Oc2ncc(Cl)cc2F)cc1`, the AC50 was 33 µM (active). The same measure, in the same setting: under `CC(C)(C)[C@@H](O)[C@@H](Cc1ccc(Cl)cc1)n1cncn1` stands 33.9 µM (active); under `S=C([S-])NCCNC(=S)[S-].[Mn+2]`, 8.74 µM (active). Consider `CCCN(CCC)C(=O)SCC`, for which the outcome was inactive.

For the molecule `CCCOC(=O)NCCCN(C)C`, the molecule was classed as inactive. Regarding `CC(C)(c1ccc(O)cc1)c1ccc(O)cc1`, the AC50 was 11.7 µM (active) and the molecule was called inactive.

For `CCCCC(CC)CN1C(=O)C2C3C=CC(C3)C2C1=O` (stereo not given), the AC50 is 12.6 µM (active). In the case of `C=CCOC(Cn1ccnc1)c1ccc(Cl)cc1Cl` (stereo not given), the half-maximal activity concentration (AC50) is 12.1 µM (active). For the molecule `CCOC(=O)c1ccc(O)cc1`, the call was inactive. `O=C(O)C1(C(=O)Nc2ccc(Cl)cc2Cl)CC1`: the AC50 was 50 µM (active). Same read-out and setting: under `O=C(Nc1ccc([N+](=O)[O-])cc1Cl)c1cc(Cl)ccc1O` stands 0.147 µM (active); under `CCOC(=O)COc1cc(-n2ncc(C(F)(F)F)c(C)c2=O)c(F)cc1Cl`, 50 µM (active). With `N#CSCSc1nc2ccccc2s1`, the AC50 was 49.4 µM (active). Same read-out and setting: under `CCOC(=O)NCCOc1ccc(Oc2ccccc2)cc1` stands 50 µM (active); under `CSC(=O)c1cccc2nnsc12`, 50 µM (active); under `CCSC(=O)N(CC(C)C)CC(C)C`, 50 µM (active).

Turning to `Oc1ccc(C(c2ccc(O)cc2)C(Cl)(Cl)Cl)cc1`, the molecule was called inactive. Regarding `CCCCCOC(=O)COc1cc(N2C(=O)C3=C(CCCC3)C2=O)c(F)cc1Cl`, the AC50 was 0.00329 µM (active).

Take `COC(=O)c1ccccc1C(=O)O`: the molecule was classed as inactive.

`CCCN(CCC)c1c([N+](=O)[O-])cc(C(F)(F)F)c(N)c1[N+](=O)[O-]`: the AC50 is 9.51 µM (active). On to `CC1(C)C(C=C(Cl)Cl)C1C(=O)OCc1cccc(Oc2ccccc2)c1` (stereo not given), for which the AC50 was 35.9 µM (active). Turning to `C#C[C@]1(O)CC[C@H]2[C@@H]3CCC4=CC(=O)CC[C@@H]4[C@H]3CC[C@@]21CC`, the molecule was called inactive.

`CCOC(=O)C(C)Oc1ccc(Oc2nc3ccc(Cl)cc3o2)cc1` (stereo not given): the concentration at half-maximal activity (AC50) was 56.7 µM (active).

With `CC(=O)[C@H]1CC[C@H]2[C@@H]3CCC4=CC(=O)CC[C@]4(C)[C@H]3CC[C@]12C`, the AC50 was 34.6 µM (active). On the same count and under the same terms, under `c1ccc2[nH]c(-c3cscn3)nc2c1` stands 18.9 µM (active); under `CCC(C)OC(=O)N1CCCCC1CCO` (stereo not given), 64 µM (active).

For `c1ccc(Nc2ccccc2)cc1`, the call was inactive. Consider `CCOC(=O)C(C)Oc1ccc(Oc2cnc3cc(Cl)ccc3n2)cc1` (stereo not given), for which the AC50 is 18.5 µM (active).
